Screens (PubChem)
An excerpt weighted towards active compounds, which were near 6.3% of everything screened.
ATXN2 expr inh = ATXN2 expression inhibition | HEK-293 ATXN2-luciferase reporter, luminescence, 24 h | Potency, µM (doses to about 57 µM), without a hit: at the highest dose activity change, negative = inhibition, usual class: inhibitors | 360,000 compounds, 0.72% hits; note: % is set by controls: 0 for no effect and ±100 for the full control effect; nearly all actives have a fitted effect of over 55% in size
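ATXN2-luciferase reporter cells (luciferase flanked by upstream and downstream ATXN2 gene portions) were treated 24 h at 37 °C with compounds at up to 57 uM. SteadyGlo luminescence gave expression; GF-AFC fluorescence gave viability.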
HepG2 viability = counter-screen for TGF-b inhibitors: cytotoxicity in HepG2 cells. HepG2 CAGA-GFP viability, ATP luminescence, 18 h. Potency, µM (titrated, usually from 46.1 µM), for the others: at the top dose activity change, negative = cytotoxicity, actives largely listed as cytotoxic. 410,000 compounds, 0.76% hits. AID 588856
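CellTiter-Glo luminescence gave cytotoxicity after 18 hours at 37 degrees C. The cells were HepG2 CAGA-GFP in 1% FBS DMEM, stimulated with 500 pg/mL TGF-beta after compound addition. %Activity was normalised to no-cell wells (complete cell-killing) and DMSO (no toxicity), and curves were fitted and classified.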
VP16 counter = inhibits Gal4-VP16 luciferase reporter, ROR gamma counter-screen; Drosophila S2 Gal4-VP16 UAS-luciferase, luminescence, 20 h; Potency, µM (titrated, usually from 53.6 µM), without a hit: top-dose activity, negative = inhibition, actives largely listed as inhibitors; 310,000 compounds, 3.5% hits;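 note: Gal4-VP16 expression switched on by copper sulfate through the metallothionein promoter; % is set by controls: 0 for no effect and ±100 for the full control effect; nearly all actives have a fitted effect of over 50% in size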
RORgamma inh = inhibitors of mouse ROR gamma transcriptional activity; P51450; Drosophila S2 Gal4-RORgamma UAS-luciferase reporter, 20 h; Potency, µM (top dose mostly 53.6 µM), for the others: top-dose activity change, negative = inhibition, most hits filed as inhibitors; AID 2551; 310,000 compounds, 5.4% hits; note: % is set by controls: 0 for no effect and ±100 for the full control effect; nearly all actives have a fitted effect of over 60% in size
Target sequence (P51450 whole entry, looked up, the tested form may be a part): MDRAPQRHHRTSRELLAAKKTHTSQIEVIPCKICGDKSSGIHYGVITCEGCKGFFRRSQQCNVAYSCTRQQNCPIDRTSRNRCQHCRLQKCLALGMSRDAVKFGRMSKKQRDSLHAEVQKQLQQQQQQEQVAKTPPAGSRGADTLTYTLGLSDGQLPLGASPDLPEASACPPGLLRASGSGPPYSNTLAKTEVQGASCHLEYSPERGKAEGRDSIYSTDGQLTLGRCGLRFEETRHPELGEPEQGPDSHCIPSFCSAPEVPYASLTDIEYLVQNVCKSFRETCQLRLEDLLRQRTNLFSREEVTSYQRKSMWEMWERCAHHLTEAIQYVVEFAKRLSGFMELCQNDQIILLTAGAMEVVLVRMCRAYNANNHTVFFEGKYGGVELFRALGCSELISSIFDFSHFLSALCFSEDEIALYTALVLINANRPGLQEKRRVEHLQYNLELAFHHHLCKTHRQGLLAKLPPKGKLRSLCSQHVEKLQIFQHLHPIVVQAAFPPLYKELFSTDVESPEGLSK
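Drosophila S2 cells stably expressing Gal4-DBD/mouse RORγ fusion under metallothionein promoter plus UAS-luciferase; compound 1 h, then 700 uM CuSO4 induction for 20 h at ambient temperature; inhibition read as reduced luminescence.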
TGFb inhibitor = blocks TGF-b signaling; HepG2 CAGA-GFP TGF-b/SMAD3 reporter, GFP fluorescence, 18 h; TGF-beta stimulated, 500 pg/mL final; AID 588855; Potency, µM (titrated, usually from 46.1 µM), for inactives: at the top dose activity, negative = inhibition, usual class: inhibitors; 410,000 compounds, 1.2% hits; note: % is set by controls: 0 for no effect and ±100 for the full control effect; nearly all actives have a fitted effect of over 65% in size
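HEPG2 CAGA-GFP, 1000 cells/well; 2 h settle, 37 C; cpd via pin tool; TGF-b 500 pg/mL final; 18 h, 37 C; GFP imaging ex488/em500-530; %Activity normalised to -TGF-b and +DMSO controls; CRC fit, curve class.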
ATXN viability = viability counter-screen for ATXN expression inhibitors | S2 cells (HEK-293 line with an ATXN2-luciferase reporter) viability, CellTiter-Fluor protease fluorescence, 24 h | Potency, µM (titrated, usually from 56.7 µM), actives largely listed as cytotoxic | 400,000 compounds, 0.49% hits | AID 651635; note: nearly all actives have a fitted effect of over 40% in size
Starred values were filed as active, the others as inactive; i = inactive; ? = inconclusive; / = not tested or not shown; [ ] = dose if it differs, or a comment. Calls come from the whole dose curve; as a rule, active = well fitted curve in the direction sought with a large enough effect; inconclusive = small, poorly fitted or top-dose-only effect, or another doubt; inactive = no such curve, though single readings can be large; an effect the other way counts as inactive or inconclusive. Potency is the fitted concentration of half-maximal effect.

SMILES | ATXN2 expr inh | HepG2 viability | VP16 counter | RORgamma inh | TGFb inhibitor | ATXN viability
C=CCNC(=S)Nc1nc2c(cc1C(=O)OCC)COC(C)(C)C2 | 2% | 1% | -5% | 10µM* | -7% | i
Cc1nn(CC(=O)NCc2ccco2)c(=O)c2nn(-c3ccccc3)c(C)c12 | -2% | -15% | / | / | -4% | i
COc1cccc(OC)c1OCCCCc1c(C)n[nH]c1C | -9% | -21% | -6% | 24% | -13% | i
CC(=O)Oc1ccccc1C(=O)Nc1ccccc1 | 15% | -15% | / | / | 0% | i
COc1cc(NC(=O)c2ccccc2)c(OC)cc1NC(=O)Cc1ccc(Br)cc1 | -12% | -9% | 11µM* | ? | 0% | i
CN1CCN(C(=O)C2Cc3c(-c4cccc(F)c4)ccnc3O2)CC1 (stereo not drawn) | -6% | -2% | / | / | 6% | i
O=C1NC(C(=O)O)=CC(c2ccc([N+](=O)[O-])cc2)N1 (stereo not drawn) | / | -18% | -4% | -7% | -10% | i
CCCCNc1c(-c2cccc(-c3cc(C(C)=O)cs3)c2)nc2ccc(C)cn12 | ? | 18µM* | / | / | ? | 16µM*
CCn1cc(C(=O)N2CCCC2)c(=O)c2cc(S(=O)(=O)N3CCOCC3)ccc21 | 4% | -3% | 3% | 4.5µM* | -9% | i
Cc1cc(NC(=O)/C=C/c2ccc(F)cc2)n(-c2nc3ccccc3[nH]2)n1 | -17% | -23% | 1µM* | 1.3µM* | 7% | i
C=CC(=O)Nc1cccc(Oc2ccnc3[nH]ccc23)c1 | -33% | 2% | / | / | ? | 8.9µM*
O=C(N/N=C/C(Cl)=C/c1ccccc1)c1ccccn1 | 63% | 1% | ? | ? | 4% | i
COCCNC(=O)/C(C#N)=C/c1ccc(O)c([N+](=O)[O-])c1 | / | 24% | -20% | 2% | -5% | i
Cc1ccccc1N=C1NC(=O)CC(c2ccccc2)S1 (stereo not drawn) | -1% | 1% | ? | 8.9µM* | 24% | ?
COC(=O)c1cc2sc(C)cc2n1Cc1nc(-c2cccc(Br)c2)oc1C | / | 6% | / | / | / | /
CN1CCN(c2nc3cc(N4CCOCC4)ccc3s2)CC1 | 17% | -13% | / | / | 4% | i
Cc1cc(S(=O)(=O)NCc2nc(N3CCCC3)c3cc(Cl)ccc3n2)c(C)s1 | / | / | / | / | / | i
COc1ccccc1/C=C/C(=O)NC(=S)N(C)C1CCCCC1 | -18% | 1% | 3.2µM* | ? | -1% | i
CCN(CC)c1ncnc2c1ncn2[C@H]1CN(Cc2cccnc2)C[C@@H](CO)O1 | 1% | 7% | / | / | 37% | i
Cc1cc(Br)cnc1NC(=S)Nc1ccc(F)cc1F | -5% | -23% | ? | 6.3µM* | -22% | i
COc1ccc(-c2ccc(C(=O)NCc3ccccc3)c3occc23)c(C)c1 | -20% | -32% | / | / | ? | i
CCc1ccc2c(c1)C1(NN=C(c3cccc4ccccc34)S1)C(=O)N2 (stereo not drawn) | / | / | 2.8µM* | 2.8µM* | / | /
CC(O)(c1cccc(F)c1)c1nc(-c2ccccc2)cs1 (stereo not drawn) | -8% | -15% | / | / | -23% | i
Cc1nc2cc(OCc3cc(C(=O)NC(C)c4cnn(C)c4)no3)ccc2s1 (stereo not drawn) | 18% | 9% | -8% | -3% | -13% | i
O=C(O)Cn1ccc2cc(S(=O)(=O)N3CCCCC3)ccc21 | / | -2% | / | / | -8% | i
SMILES | ATXN2 expr inh | HepG2 viability | VP16 counter | RORgamma inh | TGFb inhibitor | ATXN viability
Cc1ccccc1NC(=S)c1ccc2ccccc2n1 | / | -6% | 6.3µM* | ? | ? | ?
COc1cc(OC)cc(-c2cc3nc(C)c(CCC(=O)NC(C)CCc4ccco4)c(C)n3n2)c1 (stereo not drawn) | ? | 4% | -18% | ? | -8% | i
COC(=O)CN1C(c2ccccc2)=Nc2ccc(Cl)cc2C1c1ccccc1 (stereo not drawn) | / | -45% | -12% | 13µM* | -14% | /
Cc1cc2c(cc1C1(c3ccc(C(=O)O)cn3)CC1)C(C)(C)CCC2(C)C | 11% | / | / | / | / | /
C/C(=N\Nc1cc(-c2ccccc2)nc(-c2ccccc2)n1)c1ccc(O)c(C)c1 | -27% | -111% | 13µM* | 8.9µM* | ? | ?
Cc1nc([N+](=O)[O-])c(Sc2nc3ccc([N+](=O)[O-])cc3[nH]2)n1Cc1ccccc1 | -29% | 10µM* | ? | 16µM* | -90% | ?
Cc1ccccc1N=C1NC(=O)CS1 | 1% | 0% | 1% | 19% | 14% | ?
Cc1cnc(Nc2ccc(F)cc2Cl)nc1-c1c[nH]c(C(=O)N[C@H](CO)c2cccc(Cl)c2)c1 | 24µM* | / | / | / | / | /
COc1ccc(/C=N/Nc2nncc3ccccc23)c(OC)c1 | 49% | -11% | 22µM* | 4.5µM* | 1% | ?
COc1cc(OC)cc(-c2cc3nc(C)c(CCC(=O)O)c(C)n3n2)c1 | 0.71µM* | 0% | 2.8µM* | 0.71µM* | 0% | i
C=CC(C)(O)CC1[C@@]2(C)CCCC(C)(C)C2CC[C@]1(C)O (stereo partly drawn) | / | / | -26% | 2% | / | /
Nc1nc(NC(=O)C(Cl)(Cl)Cl)nn1-c1ccccc1 | 1% | -37% | ? | 13µM* | ? | i
Cc1noc(/C=C/c2cccs2)c1S(=O)(=O)N1CCC(C(=O)Nc2ccc(F)c(Cl)c2)CC1 | / | -24% | / | / | 6.3µM* | /
OC(c1ccc(F)cc1)c1nc(-c2cncnc2)cs1 (stereo not drawn) | -2% | 3.5µM* | / | / | 0% | i
CCC(=O)OCCNc1cc(SCCC(=O)OC)c2nonc2c1[N+](=O)[O-] | 8% | -75% | ? | -11% | ? | i
Cc1ccc2[nH]cc(C(c3ccccc3)c3cccs3)c2c1 (stereo not drawn) | ? | 16µM* | / | / | 13µM* | ?
COc1ccc(CCNC(=O)C2CCC(CNS(=O)(=O)c3ccc(C)cc3)CC2)cc1OC (stereo not drawn) | / | -19% | / | / | -21% | /
CC(C)Cc1ccc(C(C)C(=O)Nc2nccs2)cc1 (stereo not drawn) | -2% | -3% | ? | 13µM* | -18% | i
O=C(Cc1ccc(-c2ccccc2)cc1)NCCS(=O)(=O)N1CCN(c2ccc(F)cc2)CC1 | / | -12% | / | / | -3% | /
O=C(NC(=S)Nc1cccc2cnccc12)c1ccccc1 | 25% | -4% | ? | 10µM* | -7% | i
